Records with an inconclusive call do not appear. The source made the active and inactive calls. Rule for the calls: active = hit-call score of the fitted dose curve at least 0.9, where 1 is the maximum; inconclusive = response in the unintended direction; inactive = score below 0.9.

Chain of human Adrenoceptor Receptor alpha1A Antagonism, conducted at France lab site, ADRA1A (gene 148) (P35348 whole entry, looked up): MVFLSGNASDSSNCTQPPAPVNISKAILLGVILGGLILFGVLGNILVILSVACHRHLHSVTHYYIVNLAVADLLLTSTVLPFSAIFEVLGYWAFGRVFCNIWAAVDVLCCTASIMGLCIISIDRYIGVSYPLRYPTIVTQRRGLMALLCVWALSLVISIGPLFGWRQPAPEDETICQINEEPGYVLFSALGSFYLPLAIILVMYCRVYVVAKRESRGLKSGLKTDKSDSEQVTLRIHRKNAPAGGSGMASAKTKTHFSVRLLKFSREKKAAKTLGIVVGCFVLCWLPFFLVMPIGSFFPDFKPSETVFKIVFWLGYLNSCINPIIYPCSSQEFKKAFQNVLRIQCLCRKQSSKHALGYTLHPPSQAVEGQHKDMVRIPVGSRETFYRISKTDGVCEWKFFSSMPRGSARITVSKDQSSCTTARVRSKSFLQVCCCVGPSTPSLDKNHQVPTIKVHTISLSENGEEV

This experiment has as its target human Adrenoceptor Receptor alpha1A Antagonism, conducted at France lab site, ADRA1A (gene 148) (UniProt P35348). Put plainly: ERF_FR_GPCR_hADRA1A: Eurofins (ERF) G Protein-Coupled Receptor (GPCR) Radioligand Binding LeadHunter Assay for human Adrenoceptor Receptor alpha1A Antagonism, conducted at France lab site. The protocol: ERF_FR_GPCR_hADRA1A is a biochemical, single-readout assay that uses extracted gene-proteins in a cell-free assay. Measurements were taken 1 hour after chemical dosing in a 96-well plate. See alpha1A Human Adrenoceptor GPCR Binding (Antagonist Radioligand) Assay, Cerep.ERF_FR_GPCR_hADRA1A is an assay component calculated from the ERF_FR_GPCR_hADRA1A assay. It is designed to measure radioligand binding using a type of binding reporter as detected by scintillation counting with radiometry technology.Data from the assay component ERF_FR_GPCR_hADRA1A was analyzed at the assay endpoint, ERF_FR_GPCR_hADRA1A, in the positive analysis fitting direction relative to DMSO as the negative control and baseline of activity. Using a type of binding reporter, loss-of-signal activity can be used to understand changes in binding as they relate to gene ADRA1A. To generalize the intended target to other relatable targets, this assay endpoint is annotated to the gpcr intended target family, where the subfamily is adrenoceptor.
Human cells are incubated for 60 minutes in room temprature, using [3H]prazosin ligand at 0.1 Kd (nM) with WB-4101 control inhibitor.Test Sample Requirements: Minimum for 1) Screen: 60 ul of 10 mM stock -OR- 1 mg (pre-weighed) for […] uM final testing. 2) Dose Response: 90 ul of 10 mM stock -OR- 1 mg (pre-weighed) for a top concentration at 10 uM.
Broadly, the AC50 is the midpoint of the concentration-response curve, whichever way the signal moves. Consider `COc1cc(/C=C/C(=O)CC(=O)/C=C/c2ccc(O)c(OC)c2)ccc1O`, for which the AC50 was 258 nM (active).

As to `O=C(/C=C/c1ccc(O)cc1)CC(=O)/C=C/c1ccc(O)cc1`, the AC50 was 205 nM (active).

For the origin of these results see PubChem BioAssay AID2284110 (EPA ToxCast).
